# Screens from PubChem.
# WRN helicase inh = inhibitors of human WRN helicase | Q14191 | WRN helicase unwinding, fluorescent forked duplex, kinetic | Potency, µM (highest dose often 114 µM), most hits filed as inhibitors | 360,000 tested, 0.46% active | AID 651768; note: nearly all actives have a fitted effect of over 55% in size
#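 Kinetic fluorescence helicase assay: unwinding of a quenched forked DNA duplex (100 nM final) with 2 mM ATP final raises red fluorescence (525/598 nm). Compounds sat 15 min at room temperature with 20 nM WRN beforehand.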
# L3MBTL1 inh = blocks human L3MBTL1; Q9Y468; AlphaScreen L3MBTL1–H3K9me1 peptide binding; Potency, µM (series often up to 57.1 µM), usual class: inhibitors; 230,000 tested, 0.66% active; AID 485360; note: nearly all actives have a fitted effect of over 60% in size
# Target sequence (Q9Y468 whole entry, looked up): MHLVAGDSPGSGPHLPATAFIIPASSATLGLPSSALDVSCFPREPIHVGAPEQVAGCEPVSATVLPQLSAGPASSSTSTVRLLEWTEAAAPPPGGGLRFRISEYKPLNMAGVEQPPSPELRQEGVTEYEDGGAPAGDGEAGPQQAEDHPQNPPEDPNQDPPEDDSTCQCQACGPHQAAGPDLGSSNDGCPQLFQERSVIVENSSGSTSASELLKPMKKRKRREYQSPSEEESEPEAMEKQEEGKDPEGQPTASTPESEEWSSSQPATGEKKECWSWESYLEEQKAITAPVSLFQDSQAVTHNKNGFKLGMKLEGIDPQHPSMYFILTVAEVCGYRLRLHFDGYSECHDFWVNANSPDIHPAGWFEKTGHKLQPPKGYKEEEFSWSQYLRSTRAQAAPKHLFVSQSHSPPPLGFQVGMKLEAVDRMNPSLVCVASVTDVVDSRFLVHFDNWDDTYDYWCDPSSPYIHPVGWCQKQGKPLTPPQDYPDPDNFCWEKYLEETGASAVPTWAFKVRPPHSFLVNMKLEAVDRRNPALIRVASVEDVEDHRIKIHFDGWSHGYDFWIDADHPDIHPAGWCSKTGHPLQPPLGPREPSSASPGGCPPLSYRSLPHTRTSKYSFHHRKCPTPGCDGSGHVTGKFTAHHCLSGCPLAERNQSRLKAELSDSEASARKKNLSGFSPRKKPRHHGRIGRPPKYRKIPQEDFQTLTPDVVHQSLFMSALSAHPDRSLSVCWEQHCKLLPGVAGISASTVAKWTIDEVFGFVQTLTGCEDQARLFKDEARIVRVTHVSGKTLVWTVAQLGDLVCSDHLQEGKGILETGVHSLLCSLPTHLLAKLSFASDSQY
#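 L3MBTL1 (50 nM) pre-complexed 30 min with biotinylated H3(1-15)K9me1 peptide (75 nM), then compounds added for 30 min at room temperature; AlphaScreen streptavidin donor/nickel chelate acceptor beads (10 ug/mL final) read after 30 min dark incubation.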
# RECQ1 inh-1 = RECQ1 (human) helicase inhibition. P46063. RECQ1 DNA unwinding, red fluorescence kinetic read. Potency, µM (doses to about 57.3 µM), usual class: inhibitors. 240,000 tested, 0.54% active. AID 2549; note: nearly all actives have a fitted effect of over 30% in size
#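 RECQ1T1 50 nM; forked duplex (20 bp + 30-nt ss tails) 200 nM, ATP 2 mM final; pH 8.0, 2 mM MgCl2, 2.5 ug/ml poly(dI-dC); 15 min compound preincubation; discontinuous kinetic read over 2 h at RT.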
# BLM inh = blocks DNA unwinding by human BLM helicase; recombinant BLM DNA unwinding, fluorescence dequenching; Potency, µM (titrated, usually from 56.1 µM), usual class: inhibitors; 350,000 tested, 0.2% active; note: nearly all actives have a fitted effect of over 35% in size
# APEX1 inh = inhibitors of human APE1 endonuclease. P27695. recombinant APE1, TAMRA/BHQ-2 abasic DNA cleavage fluorescence. Potency, µM (doses to about 65.8 µM), most hits filed as inhibitors. 350,000 tested, 0.35% active. AID 2517; note: nearly all actives have a fitted effect of over 55% in size
#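 Incision of a quenched TAMRA/BHQ-2 THF abasic-site duplex (50 nM) by 0.75 nM APE1, after 15 min compound preincubation, measured as fluorescence increase over three 60 s reads. Values normalized to buffer, DMSO and NSC13755 control wells.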
# RECQ1 conf = confirmation of human RECQ1 helicase inhibitors; shares compounds with RECQ1 inh-1; RECQ1 helicase DNA unwinding, fluorescence; Potency, µM (top dose mostly 229 µM), most hits filed as inhibitors; 610 tested, 28% active; note: nearly all actives have a fitted effect of over 45% in size
# ADP FP counter = counter-screen for RECQ1 inhibitors: ADP displacement; shares compounds with RECQ1 inh-1; AID 2711; 530 tested, 27% active; Potency, µM (highest dose often 228 µM), hits mostly inhibitors; ADP fluorescence polarization displacement counterscreen; note: nearly all actives have a fitted effect of over 45% in size
# RECQ1 inh-2 = RECQ1 helicase inhibition confirmed, round 2; shares compounds with RECQ1 inh-1; recombinant RECQ1 DNA unwinding, red fluorescence; Potency, µM (highest dose often 119 µM), actives largely listed as inhibitors; 1,100 tested, 15% active; AID 504841; note: nearly all actives have a fitted effect of over 50% in size
# Numbers stand for hits; – = inactive; ? = inconclusive; · = not tested or not shown; [ ] = remark or other dose. This is a sample that favours compounds with a hit; in the whole collection about 0.92% have one here. Calls come from the whole dose curve; as a rule, active = well fitted curve in the direction sought with a large enough effect; inconclusive = small, poorly fitted or top-dose-only effect, or another doubt; inactive = no such curve, though single readings can be large; an effect the other way counts as inactive or inconclusive.
SMILES,WRN helicase inh,L3MBTL1 inh,RECQ1 inh-1,BLM inh,APEX1 inh,RECQ1 inh-2,others
C=CCN1C(=O)CS/C1=C(\C#N)S(=O)(=O)c1ccc(C)cc1,?,·,20µM,–,–,?,
Cc1ccccc1-n1c(SC/C(O)=C(\C#N)c2nc3ccccc3[nH]2)nnc1-c1ccncc1,–,–,–,–,–,·,
COc1ccc(-n2c(=O)c3ccccc3c3ccccc3c2=O)cc1,?,–,–,–,–,·,
CC(=O)Nc1ccc(S(=O)(=O)/N=C2/NC(=O)/C(=C\c3ccco3)S2)cc1,–[11.6 µM],·,?,–,?,–,
Cc1oc(-c2ccc(Cl)cc2)cc1-c1nn2c(-c3ccoc3C)nnc2s1,?,?,14µM,10µM,?,·,RECQ1 conf=35µM;ADP FP counter=–
CCOC(=O)C1CCCN(S(=O)(=O)c2cc3c(cc2C)NC(=O)CO3)C1 (stereo unspecified),·,·,·,–,·,·,
N#CC1=C(N)Oc2ccc3ccc(O)cc3c2C1c1ccsc1 (stereo unspecified),?,–,?,–,–,50µM,
Cc1nc2ccccc2oc1=O,·,·,–,–,–,·,
CNC(=O)C1CCC(Cn2c(=O)c3sccc3n(CC(=O)Nc3ccc(C)c(C)c3)c2=O)CC1 (stereo unspecified),·,·,·,–,·,·,
CCc1ccc(NC2=CC(=O)C(=O)c3ccccc32)cc1,–,–,·,·,?,·,
CCc1nnc(SCc2cccc(F)c2)c2cc3sc(C)cc3n12,·,·,·,–,·,·,
CN(C)CC1CCn2c(c(C3=C(c4cn(C)c5ccccc45)C(=O)NC3=O)c3ccccc32)C1 (stereo unspecified),·,·,?,–,–,79.4µM,
O=C(CCn1nnc2ccccc2c1=O)NCC1CCC(C(=O)O)CC1 (stereo unspecified),–,–,–,–,?,·,RECQ1 conf=–;ADP FP counter=–
Nc1c(S(=O)(=O)O)cc(Nc2cccc3ccccc23)c2c1C(=O)c1ccccc1C2=O,·,·,22µM,?,?,?,
O=C(O)/C=C/C(=O)N1Cc2cc3ccccc3nc2C1,?,?,?,–,–,–,
O=C(O)C/C(=C\c1ccc(N2CCOCC2)c([N+](=O)[O-])c1)c1nc2ccccc2s1,?,–,–,–,–,·,RECQ1 conf=112µM;ADP FP counter=?
COC(=O)C1=C(C)N(c2cccc3ccccc23)C(=O)C1,–,–,?,–,–,–,
O=C(COc1c(Cl)cccc1Cl)NN1C(=O)CSC1=S,–[11.6 µM],–,?,–,–,–,
Cc1nc(Nc2ncc(C(=O)Nc3c(C)cccc3Cl)s2)cc(N2CCN(CCO)CC2)n1,·,·,·,–,·,·,
O=C(OCc1nnc(-c2ccccc2)o1)c1ccc(S(=O)(=O)NCc2ccco2)cc1,–,–,40µM,–,?,?,
Cc1oc2c(O)c(O)ccc2c(=O)c1-c1ccc(Cl)cc1,?,–,·,–,–,·,
O=C(O)CC/C(=C\c1ccc(N2CCOCC2)c([N+](=O)[O-])c1)c1nc2ccccc2s1,–,–,–,–,–,·,RECQ1 conf=?;ADP FP counter=?
O=C(NCCC1=CCCCC1)C(=O)NCc1ccccc1,–,–,–,–,–,·,
Cc1ccccc1N=C/C=C1\N(C)c2ccccc2C1(C)C,–,·,?,–,?,–,
CCC[C@H]1C[C@H](C(=O)NC(C(C)Cl)C2O[C@@H](SC)C(OP(=O)(O)O)[C@@H](O)[C@@H]2O)N(C)C1 (stereo partly specified),·,·,–,–,·,·,
SMILES,WRN helicase inh,L3MBTL1 inh,RECQ1 inh-1,BLM inh,APEX1 inh,RECQ1 inh-2,others
Cc1[nH]n2c(=O)cc(-c3ccc(Cl)cc3)nc2c1-c1ccccc1,·,·,·,–,·,·,
CCN(CC)S(=O)(=O)c1ccc(OC)c(NC(=O)/C=C/c2ccco2)c1,–,–,25µM,–,–,–,
CCOc1ccc(NC(=O)c2ccccc2NC(=O)CN(C)CC(=O)Nc2ccc(C)cc2)cc1,–,–,?,–,–,–,
CCOc1cc(/C=C\c2nc(O)c([N+](=O)[O-])c(=O)[nH]2)ccc1OC(C)C,–,·,·,–,–,·,
COc1ccc([C@H]2CC(=O)c3c(O)cc(O)cc3O2)cc1O,–,–,–,–,–,·,
C=CCn1c(=O)n(C2OC(CO)C(O)C2O)c2nc(N)[nH]c(=O)c21 (stereo unspecified),·,·,–,–,·,·,
Clc1ccccc1-c1nnc(SCc2nc(-c3ccccc3)no2)n1-c1ccccc1,·,·,·,–,·,·,
c1cncc(-c2nc(-n3ccnc3)c3ccccc3n2)c1,·,·,–,–,?,·,
CC[C@@]1([C@@H]2O[C@@H]([C@H]3O[C@@](O)(CO)[C@H](C)C[C@@H]3C)C[C@@H]2C)CC[C@@H]([C@]2(C)CCC3(C[C@H](O)[C@@H](C)[C@@H]([C@@H](C)[C@@H](OC)[C@H](C)C(=O)O)O3)O2)O1 (stereo partly specified),·,·,–,–,–,·,
COC(=O)Nc1ccc(S(=O)(=O)N2CCCCC2C(=O)NCc2ccco2)cc1 (stereo unspecified),–,·,–,–,–,·,RECQ1 conf=–;ADP FP counter=–
COc1ccc(Cl)cc1NC(=O)CSc1nc(=O)[nH]c2c1CCC2,·,·,·,–,·,·,
CCn1c(C)c(C2=CCN(S(=O)(=O)c3ccccc3)CC2)c2ccccc21,–,–,25µM,–,–,?,RECQ1 conf=50µM
COC(=O)c1c(C)cc(OC)cc1O,·,·,–,–,–,·,
COc1ccc(/C=C(\C#N)C(=O)NCCc2ccccc2)cc1OCc1ccccc1,–,–,–,–,–,·,
O=C(COc1ccccc1Cl)c1ccc[nH]1,–,·,?,–,?,–,
CCN(CC)c1ccc(/C=C/C(=O)c2ccc(Br)cc2)cc1,22.4µM,–,8.91µM,–,–,50.1µM,RECQ1 conf=63.1µM
CC(=O)Oc1ccc(C(=O)[C@H]2[C@H]3C(=O)N(c4ccc5ccccc5c4)C(=O)[C@H]3[C@@H]3C=CC=NN32)cc1,–,–,31.6µM,–,–,?,
